Laboratory results as given in PMC4552634, “A New Set of Chemical Starting Points with Plasmodium falciparum Transmission-Blocking Potential for Antimalarial Drug Discovery” (PLoS ONE, 2015).
In all, about 13,000 compounds went through this assay and about 3,200 (25%) showed an effect of 50% or more. This is one part of the list.

Tested on: P. falciparum stage V gametocytes
Parameters: BacTiter-Glo ATP luminescence viability of purified stage V gametocytes in 384-well plates, per cent inhibition versus DMSO
Conditions: 48 h, 5 µM; inhibitor

| Compound | % Inhibition [%] |
| --- | --- |
| O=C(/C=C/c1ccc(Cl)c(Cl)c1)NCCCCCN1CCC(NC(=O)Nc2ccc(F)c(F)c2)CC1 [TCMDC-135714] | -48.39 |
| CN1CCCC(OC(=O)c2ccccc2)C1 (stereo not drawn) [TCMDC-125511] | 3.276 |
| COc1cccc(N(CCCN2C(=O)c3cccc4cccc(c34)C2=O)C(=O)c2ccccc2C)c1 [TCMDC-124157] | 34.34 |
| O=c1ccc(-c2nc3cc(Cl)c(Cl)cc3n2Cc2ccc(Cl)cc2Cl)c[nH]1 [TCMDC-124041] | 6.921 |
| CCNC(=O)Nc1cccc(-c2cccc(-c3nc4c(C)cccc4[nH]3)c2)c1 [TCMDC-133172] | -6.099 |
| C=CCOC(=O)N1CCC(CNCc2ccc(-c3ccc(-c4nc5cc(C(F)(F)F)ccc5[nH]4)cc3)cc2)C1.O=C(O)C(F)(F)F (stereo not drawn) [TCMDC-133041] | -74.05 |
| CCCCCCN1CCC(NCc2ccc(C(F)(F)F)cc2)CC1 [TCMDC-141669] | -50.38 |
| Cc1cc(C)c(O)c(-c2cc(C(=O)Nc3ccc(S(=O)(=O)N4CC(C)OC(C)C4)cc3)[nH]n2)c1 (stereo not drawn) [TCMDC-125184] | -32.33 |
| CCN(CC)CCN(Cc1ccc(-c2ccc(Cl)cc2)cc1)C(=O)Cn1cc(CN(C)C)c(=O)nc1SCc1ccc(F)cc1 [TCMDC-140406] | 107.7 |
| ON=C1CCc2cc(-c3cc(-c4ccc(OC5CCNCC5)cc4)oc3-c3ccncc3)ccc21 [TCMDC-141381] | 91.63 |
| CCCCCC(=O)N1CCOC(CCN2CCc3c(c4ccccc4n3C)C2)(c2ccc(Cl)c(Cl)c2)C1 (stereo not drawn) [TCMDC-135564] | -20.19 |
| O=C(NC1CCC(CCN2Cc3ccc(Br)cc3C2)CC1)c1cccc(-c2cccnc2)c1 (stereo not drawn) [TCMDC-139603] | 36.86 |
| Cc1ccc(C(=O)Nc2ccc(Nc3ccnc4cc(-c5ccncc5)ccc34)cc2O)cc1 [TCMDC-138294] | -17.41 |
| CCOC(=O)c1c(NC(NC(=O)c2ccc(C(C)(C)C)cc2)C(Cl)(Cl)Cl)sc2c1CCCC2 (stereo not drawn) [TCMDC-125722] | 17.61 |
| COc1ccc2sc(CNCCCNc3cc(=O)c4ccccc4[nH]3)c(Cl)c2c1 [TCMDC-140334] | -8.727 |
| CCCCCOc1ccc(N2C(N)=NC(N)=NC2(C)C)cc1 [TCMDC-137711] | 13.1 |
| CCSc1ccccc1COc1c(C)nc(N)nc1N [TCMDC-131359] | 18.44 |
| CC(C)CNCc1cccc(-c2ccc(CN(CCCN3CCN(C)CC3)C(=O)/C=C/c3ccccc3)cc2)c1 [TCMDC-140545] | 109.3 |
| CCN(CC)CCCC(C)Nc1c2ccccc2nc2c1ccc1ccccc12 (stereo not drawn) [TCMDC-137517] | 51.71 |
| COc1ccc(C(=O)Cn2nc(-c3ccc(Cl)cc3)ccc2=O)c(OC)c1 [TCMDC-135946] | -6.888 |
| Cc1nn(-c2ccccc2)nc1C(=O)N(Cc1ccc(-c2ccc(CNCCc3ccc(S(C)(=O)=O)cc3)cn2)cc1)C1CC1 [TCMDC-141523] | 39.99 |
| Cc1ccc(-c2csc(C)n2)c(C)c1 [TCMDC-125751] | 2.132 |

| Compound | % Inhibition [%] |
| --- | --- |
| O=C(c1cc(C(=O)Nc2ccccc2)c(=O)n(-c2ccccc2)c1)c1cc(Cl)ccc1O [TCMDC-124511] | 30.05 |
| Cl.Oc1ccccc1Nc1nc(NCc2ccco2)c2ccccc2n1 [TCMDC-124544] | -81.25 |
| CCc1nc2c(cnn2CC)c(NC2CCOCC2)c1CNC(=O)N1CCOCC1 [TCMDC-136620] | 94.41 |
| Cc1cc(=O)c(-c2ccc(Oc3cccc(OC(F)(F)F)c3)cc2)c(C)[nH]1 [TCMDC-137266] | 80.76 |
| COc1cccc(NC(=O)NC2CCN(c3ccnc(Nc4ccc(F)cc4)n3)C2)c1 (stereo not drawn) [TCMDC-133602] | -32.07 |
| COc1cc2c(cc1C(F)(F)F)N(C(=O)Nc1cc(F)cc(-c3cccnn3)c1)CC2 [TCMDC-139045] | -0.3523 |
| CCN1CCC(N(Cc2ccc(-c3ccc(C(F)(F)F)cc3)cc2)C(=O)Cn2c(CCc3cccc(F)c3F)cc(=O)c3ccccc32)CC1 [TCMDC-141119] | 110.1 |
| N=C(N)NCCN(Cc1ccccc1)c1ccccc1 [TCMDC-131837] | 26.01 |
| CCC(C)OC(=O)C1=C(C)NC2=C(C(=O)CC(c3ccc(OC)c(OC)c3)C2)C1c1cccc(O)c1 (stereo not drawn) [TCMDC-125634] | 29.96 |
| CNCCNCc1ccc(-c2ccc(-c3nc4ccc(C(F)(F)F)cc4[nH]3)cc2)cc1 [TCMDC-132833] | 32.25 |
| CCNc1cc(C)nc(Nc2ccc(NC(=O)c3ccccc3)cc2)n1 [TCMDC-124988] | -14.46 |
| OC[C@H](Nc1nc(C(Oc2ccccc2)c2ccccc2)nc2[nH]ncc12)c1ccccc1 (stereo partly drawn) [TCMDC-136552] | 43.31 |
| CCOc1ccc(S(=O)(=O)N(C)c2ccc(OCC(=O)Nc3nccs3)cc2)cc1 [TCMDC-123622] | 21.93 |
| CC1CCC2(CC1)N=C(N)N=C(N)N2OCc1cc2ccccc2c2ccccc12 (stereo not drawn) [TCMDC-131590] | 22.45 |
| O=C(Cc1cnc[nH]1)Nc1cccc(-c2cccc(-c3nc4ccc(F)cc4[nH]3)c2)c1 [TCMDC-136943] | 10.3 |
| Cc1cc(-c2nc3ccc(C(=O)NCc4ccccc4)cc3n2C2CCN(C(=O)c3ccc(-c4ccccc4)cc3)CC2)ccn1 [TCMDC-135884] | 25.38 |
| Cc1cc(N)nc2ccc(-c3cccc(CN)c3)cc12 [TCMDC-137784] | 92.85 |
| O[C@@H](c1cc(C(F)(F)F)nc2c(C(F)(F)F)cccc12)[C@H]1CCCCN1 [TCMDC-124288] | 25.8 |
| Cc1onc(-c2ccccc2)c1-c1nc(NCCC(c2ccccc2)c2ccccc2)no1 [TCMDC-134203] | 3.551 |
| COc1cccc(-c2ccc3c(-c4cccc(NC(C)=O)c4)cnc(N)c3c2)c1 [TCMDC-134562] | 29.05 |
| COc1ccc2c(N/N=C/c3ccccc3[N+](=O)[O-])cc(C)nc2c1 [TCMDC-142088] | -15.58 |
| Cc1ccc(CNc2cc(C(F)(F)F)nc(-c3ccc(S(C)(=O)=O)cc3)n2)cc1 [TCMDC-138598] | 20.79 |

| Compound | % Inhibition [%] |
| --- | --- |
| CCCCCCCc1c(C)[nH]c2ccccc2c1=O [TCMDC-137425] | 37.94 |
| O=C(NC1CCCCCC1)[C@@H]1CCCN1C(=O)c1ccc(O)c(-c2ccc(Cl)c(Cl)c2)c1 [TCMDC-140843] | 28.6 |
| Fc1ccc(C(OCC2CCCN(Cc3cccc4cccnc34)C2)c2ccc(F)cc2)cc1 (stereo not drawn) [TCMDC-136044] | -14.61 |
| O=C(Cc1ccccn1)Nc1cccc(-c2cccc(-c3nc4ccc(C(F)(F)F)cc4[nH]3)c2)c1 [TCMDC-132177] | -14.6 |
| O=C(Nc1ccc(Cn2ncc(N3CCCNCC3)c(Cl)c2=O)cc1)Nc1ccc(C(F)(F)F)cc1 [TCMDC-133328] | -22.6 |
| CC(C)(C)OC(=O)[C@H](CC(N)=O)NC(=O)c1ccc(-c2ccc(-c3nc4cc(C(F)(F)F)ccc4[nH]3)s2)cc1 [TCMDC-132340] | -23.75 |
| CN(C)C(CNC(=O)c1cc(-c2ccncc2)c(-c2cc3ccccc3[nH]2)o1)c1ccccc1 (stereo not drawn) [TCMDC-135864] | 29.45 |
| CC(C)(C)C(=O)Oc1ccc(CC2NCCc3cc(OC(=O)C(C)(C)C)c(OC(=O)C(C)(C)C)cc32)cc1OC(=O)C(C)(C)C (stereo not drawn) [TCMDC-131452] | -22.51 |
| C=C[C@H]1CN(CCCCCCC)CC[C@H]1CCNc1ccnc2ccc(OC)cc12 [TCMDC-139204] | 104.6 |
| Nc1c(Cl)cc(C(O)CNCCCCCCCCCc2ccccn2)cc1Cl (stereo not drawn) [TCMDC-132100] | 20.05 |
| COc1ccc(NC(=O)[C@H](CC(C)C)Nc2cc(C)nc(NCc3ccccc3C)n2)cc1 [TCMDC-134909] | -97.01 |
| C[C@H]1CN(Cc2cccc(-c3cc(CNC(=O)c4cccc(C(=O)c5ccc(Cl)c(Cl)c5)c4)ccc3F)c2)CCN1 [TCMDC-136245] | 103.5 |
| Cc1cccc(-c2ccc(NC(=O)C3CCN(Cc4cccc(O)c4)CC3)cc2)c1 [TCMDC-124641] | 44.56 |
| O=C(Nc1ccccc1Br)N[C@@H]1CCN(c2ccnc3ccccc23)C1 [TCMDC-141572] | 52.9 |
| Cc1cc(NCC(c2ccccc2)c2ccccc2)nc(NCc2ccc(C(F)(F)F)cc2)n1 [TCMDC-138302] | 69.12 |
| COc1ccc(-n2cc(C(=O)c3cc(Br)ccc3O)cc(C#N)c2=O)cc1Cl [TCMDC-124524] | 13.45 |
| Cc1ccc(NC(=O)Nc2ccc(Br)cc2)cc1OCCN(C)C [TCMDC-140087] | -42.58 |
| CC(=O)c1cccc2cc(C(=O)NC3CCC(CCN4CCc5ccc(C#N)cc5C4)CC3)[nH]c12 (stereo not drawn) [TCMDC-139192] | 14.52 |
| Cc1onc(-c2c(Cl)cccc2Cl)c1C(=O)N1CCc2cc3nccc(N4CCN5CCC[C@H]5C4)c3cc21 [TCMDC-140048] | 3.329 |
| CN1CC[C@@H](Oc2cc(NC(=O)Nc3ccc(Cl)c(C(F)(F)F)c3)ccc2Cl)C1 [TCMDC-136149] | 23.18 |
| Cc1nc2nc(N)nc(N)c2c(C)c1Cc1ccc([N+](=O)[O-])cc1 [TCMDC-137636] | 77.57 |
| COc1ccc(OCCCN2CCCCC2)cc1S(=O)(=O)c1ccc(OCc2ccc(C(F)(F)F)cc2)cc1 [TCMDC-132410] | 92.2 |
